The values below come from PubChem BioAssay (NCI).

Structures are written as SMILES. “And” between values parts separate entries of the source, which are not always exact repeats. Identical values can stand only once. This is part of a sample that, as a whole, favours compounds with a hit. Of some 83,000 tested, about 20% had one in any assay.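 Activity criterion: percent growth below 10, measured after cells in 96-well plates were exposed to a single compound concentration for 48 hours.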 The source made the active and inactive calls.

In this experiment the test system is MDA-MB-468 breast. Description: NCI-60 one-dose screen, 48 h (100 = growth as untreated, 0 = no growth, -100 = all killed). To be noted: 10 µM unless noted.
Take `Cc1c(Cl)cccc1N=C=S`: the growth is 97.8% (inactive).
In the case of `CCN1C(=O)N(CC)C2C1NN=c1s/c(=C\c3cccnc3)c(=O)n12` (stereo not given), the growth was 23.3% (inactive).
Turning to `O=S(=O)(NCCCNc1nccc(-n2cnc3ccccc32)n1)c1ccc(F)cc1`, the growth is 50.2% (inactive).
Turning to `O=C1c2[nH]cc(CN[C@@H]3CCCN3)c2C(=O)c2c1c(O)c1ccccc1c2O`, the growth was -92.4% (active).
The figure for `C=CCN1C(=O)[C@]2(SC1=S)[C@H](c1cccc(Cl)c1)CN(C)[C@]21C(=O)NC2C=CC(Cl)=C[C@H]21` (stereo not given in full) is 27% (inactive); for `C#CCOc1ccc(/C=N/Nc2nc(-c3cc(Cl)ccc3Cl)cs2)cc1` it is 25.9% (inactive); for `Cc1ccc(-c2nc(-c3cn(C)c4ncccc34)cs2)cc1` it is -50.2% [100 µM] (active).
The result for `CCOC(=O)NNC(=S)Nc1ccccc1` reads 97.7% (inactive); that for `CCCCCc1ccc(S(=O)(=O)N(C(C)=O)c2cccc(-c3csc(N(CCN4CCN(C)CC4)C(C)=O)n3)c2)cc1`, -10.9% (active).
Regarding `Cc1nc2sc(C(=O)Nc3cccc(Cl)c3C)c(N)c2cc1C(C)O` (stereo not given), the growth was 25.4% (inactive).
As for `CCCc1nc2ccccn2c1Nc1ccc(C(=O)NO)cc1`, the growth is 87.9% (inactive).
The result for `CC(=O)Nc1ccc(S(=O)(=O)N/N=C\c2ccc(Cl)c(Cl)c2)cc1` reads 100% (inactive); that for `CC(C)(C)OC(=O)CN1CCc2c(sc3ncnc(N/N=C/c4cccc5ccccc45)c23)C1`, 34.3% (inactive); that for `CCCN1[C@@H]2CC[C@H]1/C(=C\c1ccc(OC)c(OC)c1)C(=O)/C2=C/c1ccc(OC)c(OC)c1`, 17.7% (inactive).
The result for `CNc1ncc2cc(-c3cc(NC(=O)NCCC(C)(C)C)c(F)cc3C)c(C)nc2n1` reads 52.7% (inactive); that for `C=C1CC[C@@H]2[C@](C)(COC(C)=O)[C@H](OC(C)=O)CC[C@@]2(C)[C@@H]1CC(Nc1ccc(S(=O)(=O)Nc2nccc(C)n2)cc1)C1=CCOC1=O` (stereo not given in full), -45.8% (active).
The figure for `COc1c(O)cc2oc3cc(O)c(CC=C(C)C)c(O)c3c(=O)c2c1CC=C(C)C` is 71.2% (inactive); for `NC(=O)c1cccc(-n2ccc3cc(NC(=O)c4ccc(N5CCOCC5)c(C(F)(F)F)c4)ccc32)n1` it is 75.7% (inactive); for `CCCNc1nc2ccccc2c2c(=O)c3cccc(Cl)c3sc12` it is 36.2% (inactive).
Regarding `O=C(CCCCCCCn1cc(-c2cccnc2)nn1)Nc1ccccc1-c1ccccc1`, the growth was 48.2% (inactive).
The result for `O=C(Nc1cccc(C(F)(F)F)c1)N1CCN(c2cc(-c3cn(-c4ccccc4)nc3-c3cccc(O)c3)ccn2)CC1` reads 32.5% (inactive); that for `O=C(Cc1ccc(NC(=O)c2cccc(Cl)c2)cc1)NCc1ccccc1`, 39% (inactive); that for `O=C1c2c(c3c4ccccc4n(CCCCCCBr)c3c3[nH]c4ccccc4c23)C(=O)N1O`, -3.78% (active).
Regarding `CN(C)CCC(=O)c1ccc(Cl)cc1`, the growth is 97.3% (inactive) and 97.2% (inactive).
The result for `CCOC(=O)c1cc(C(=O)c2cc(OC)c(OC)c(OC)c2)n2ncc3ccccc3c12` reads 66% (inactive).
The result for `O=C1Nc2ccc(F)cc2/C1=N/c1nnc(Sc2ccccc2)s1` reads -0.912% (active); that for `CC(=O)C1C(=O)C(=O)N(c2cccc([N+](=O)[O-])c2)C1=O` (stereo not given), 102% (inactive); that for `O=c1c(O)cccn1CCCNCCCN(CCCn1cccc(O)c1=O)CCCn1cccc(O)c1=O`, 109% (inactive).
The result for `Cc1c(O)cnc2nn(-c3ccccc3)c(=N)n12` reads 108% (inactive); that for `CCOc1cc(\C=N/N=C(N)/C(N)=N\N=C/c2ccc(O)c(OCC)c2)ccc1O`, 111% (inactive).
`Cc1cc(C)c2c(NC(=O)Nc3ccc(Cl)c(Cl)c3)n[nH]c2n1`: the growth was 109% (inactive).
The figure for `O=C1Nc2ccccc2/C1=C/c1c[nH]c2ccccc12` is 44.4% (inactive); for `CCOC(=O)C1=C(C)N2C(=NC3=C(CCCC/C3=C\c3ccccc3)C2c2ccccc2)S1` (stereo not given) it is 103% (inactive).
The figure for `CN1CCN(c2ccc(C(=O)Nc3cccc(-c4cn(-c5ccc(S(N)(=O)=O)cc5)nn4)c3)cc2C(F)(F)F)CC1` is 68.9% (inactive); for `CCOC(=O)c1nc2c3ccccc3ccn2c1C(=O)OCC` it is 109% (inactive).
The figure for `Cc1ccccc1N1C(c2ccccc2)=NNC12C=CC(=O)c1c(O)cccc12` (stereo not given) is 88% (inactive).
In the case of `CCOc1ccc(/C=N/N=C(N)N)cc1OCC`, the growth is 98.3% (inactive).
The result for `O=C(CCCN1CCOCC1)Nc1ccc(Cn2nnc3c2C(=O)c2nnn(Cc4ccc(NC(=O)CCCN5CCOCC5)cc4)c2C3=O)cc1` reads -74.7% (active); that for `COc1ccc(C)cc1NC(=O)SC(C)C`, 91.9% [100 µM] (inactive); that for `CC(C)[C@@H]1CC[C@@H]2[C@@H]1[C@H](OC(=O)/C=C/c1ccccc1)[C@]1(C(C)C)C[C@@H](OC(=O)CO)[C@@]2(C)O1`, 113% (inactive).
